From PubChem BioAssay AID2314 (National Center for Advancing Translational Sciences (NCATS), 2010)
Screen size: about 300,000 compounds; about 37,000 (12%) were called active. The sample holds actives, similar compounds and a random draw of the others, so the mix is not that of the screen. Rule as the data show it: active = max response mostly above about 13% (no sharp cut-off); inactive = mostly below about 14%.

Assay: Cycloheximide Counterscreen for Small Molecule Inhibitors of Shiga Toxin; also: read at 38.3 µM for the half of the compounds with a filed dose; 0% is about no effect
Settings: cell reporter, cycloheximide protein synthesis inhibition counterscreen; hits give high values

Row | Structure (SMILES) | max response
1 | COc1cccc(NC(=O)CS(=O)(=O)c2cn(CC(=O)N3CCOCC3)c3ccccc23)c1 | -5.36% (inactive)
2 | CCOc1ccc(/C=C2\SC(=S)N(NC(=O)c3ccncc3)C2=O)cc1OC | -1.69% (inactive)
3 | COc1ccccc1C(=O)OCC(=O)NCCNC(=O)COC(=O)c1ccccc1OC | -1.55% (inactive)
4 | C=CCn1c(SCC(=O)Nc2nc3ccccc3s2)nnc1-c1ccccc1O | 6.55% (inactive)
5 | COCCn1c(C)cc(C(=O)CSc2nc3ccccc3c(=O)n2C(C)COC)c1C (stereo unspecified) | 13.4% (inactive)
6 | CCOc1cc2[nH]c(=O)n(Cc3ccc(C(=O)NCCCN4CCCC4=O)cc3)c(=O)c2cc1OCC | 3.4% (inactive)
7 | CCC(=O)NC(=Nc1nc2ccccc2s1)NC(=O)CC | 28.7% (active)
8 | Cc1occc1C(=O)NNC(=S)NCC(C)C | -3.12% (inactive)
9 | COc1cc(OC)cc(C(=O)NCCCn2ccnc2)c1 | -2.01% (inactive)
10 | CCOC(=O)c1c(C)nc2c(c1C)c(=O)oc1ccccc12 | 14.3% (active)
11 | O=S1(=O)CCOC[C@H](CC2CCCCC2)N1Cc1ccc(F)cc1 | 17.1% (active)
12 | Cc1cc(C)cc(C(=O)OCC(=O)NCCNC(=O)COC(=O)c2cc(C)cc(C)c2)c1 | 19% (inactive)
13 | CN(C)c1ccnc2sc3c(=O)n(Cc4ccccc4)cnc3c12 | -5.28% (inactive)
14 | O=S(=O)(c1ccc(Cl)cc1)N1CCCN(c2ccc(C(F)(F)F)cn2)CC1 | -1.58% (inactive)
15 | C=C1CCN(Cc2ccc(OC)cc2)S(=O)(=O)c2ccccc21 | 12.8% (inactive)
16 | COc1ccc(C(=O)NCc2nnc(SCC(=O)NC3=NCCS3)n2C)cc1 | -2.2% (inactive)
17 | COc1ccc(/C=N/Nc2cc(N3CCOCC3)nc(C)n2)c(OC)c1 | -1.58% (inactive)
18 | COc1cccc2sc(NNC(=O)c3nc4ccccc4s3)nc12 | 12.4% (inactive)
19 | Cc1ccc(S(=O)(=O)CCC(=O)OCc2ccccc2)cc1 | 0.648% (inactive)
20 | Cc1ccc(C(=O)N/C(=C/c2cccs2)C(=O)N2CCCCC2)cc1 | 13.7% (inactive)
21 | COc1ccc(/C=C/C(=O)Nc2cccnc2)cc1OC | 19.5% (active)
22 | Cc1cccc(N2CCN(C(=O)CN(C)S(=O)(=O)c3ccc4c(c3)CCC(=O)N4)CC2)c1C | -5.43% (inactive)
23 | COc1ccc(Cc2n[nH]c(=S)n2NC(=O)Nc2ccc(C)cc2)cc1 | 37.1% (active)
24 | CC1=C(C(=O)Nc2ccccc2)C(c2cccs2)C(C#N)=C(SCC#N)N1 (stereo unspecified) | -2.44% (inactive)
25 | Cc1cccc(C(=O)OC(C)CN2CCCC2)c1 (stereo unspecified) | 6.5% (inactive)
26 | O=C(CN1C(=O)c2ccccc2S1(=O)=O)NC1CCCCC1 | 3.93% (inactive)
